Assay [1] is described as follows: Human pregnane X receptor (PXR) small molecule agonists, qHTS cell viability counter screen (AID 1346977). Note: nearly all actives have a fitted effect of over 50% in size. Note: potency is the fitted concentration of half-maximal effect. A digest of the protocol: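 Cytotoxicity counter screen run in the same wells as the PXR luciferase assay, using PXR-Luc HepG2 cells in charcoal-stripped serum medium. Viability: CellTiter-Fluor fluorescence after 24hr compound treatment.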
(Quantitative high-throughput screening tests each substance at several concentrations.)

Assay [2] is described as follows: Caspase-3/7 induction in HepG2 cells by small molecules, qHTS assay (AID 1346978). Note: nearly all actives have a fitted effect of over 15% in size. Note: potency is the fitted concentration of half-maximal effect. A digest of the protocol: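 Caspase-3/7 induction was measured by Caspase-Glo 3/7 luminescence (30 min, room temperature) after a 17 hr compound exposure of wild-type HepG2 cells seeded at 2,000 per well and pre-incubated 5 hr.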
Assay [3] is described as follows: Caspase-3/7 induction in CHO-K1 cells by small molecules, qHTS cell viability counter screen (AID 1346979). Note: nearly all actives have a fitted effect of over 35% in size. Note: potency is the fitted concentration of half-maximal effect. The method, boiled down: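 Cytotoxicity counter screen run in parallel with the caspase-3/7 assay: CHO-K1 cells, 16hr compound treatment at 37C, then CellTiter-Fluor for 1hr before fluorescence reading.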
Assay [4] is described as follows: Caspase-3/7 induction in CHO-K1 cells by small molecules, qHTS assay (AID 1346980). Note: nearly all actives have a fitted effect of over 15% in size. The method, boiled down: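 Luminescent Caspase-Glo 3/7 read (30min, room temperature) quantified apoptosis induction. Cells were wild-type CHO-K1, treated with compound for 17hr at 37 C and 5% CO2.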
For assay [5], the target named is Nuclear receptor subfamily 1 group I member 2 (Homo sapiens) (UniProt O75469). Kind of assay: Human pregnane X receptor (PXR) small molecule agonists, qHTS assay (AID 1346982). Note: nearly all actives have a fitted effect of over 35% in size. Note: potency is the fitted concentration of half-maximal effect. The method, boiled down:
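Reporter HepG2 cells expressing PXR-Luc are cultured in charcoal-stripped FBS (5%), treated with compounds for 24 hr at 37 C, and assayed by ONE-Glo luminescence after 30 min at room temperature.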

Assay [6] deals with Acetylcholinesterase (Homo sapiens) (UniProt P22303). In words: Acetylcholinesterase (AChE) small molecule antagonists: colormetric cell-based qHTS assay (AID 1347395; calls by dose curve; note: nearly all actives have a fitted effect of over 30% in size). A digest of the protocol:
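Cells (SH-SY5Y, 2,000 per well) are seeded and left overnight at 37 C. Compound is added for 30 min, then DTNB and acetylthiocholine for a further 90 min at 37 C before absorbance-based thiocholine detection.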

Assay [7] shares this target. Kind of assay: Acetylcholinesterase (AChE) small molecule antagonists: enzyme-based qHTS assay (AID 1347397; calls by dose curve; note: nearly all actives have a fitted effect of over 55% in size). Particulars: Potency: AChE enzyme activity inhibition. The method, boiled down:
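First, recombinant human AChE (50 mU/mL as dispensed) received test compound or DMSO. Second, plates stood 30 min at room temperature. Third, DTNB and acetylthiocholine were added, followed by 10 min at room temperature and colorimetric detection.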

Assay [8] has the same target. Kind of assay: Acetylcholinesterase (AChE) small molecule antagonists: fluorescence cell-based qHTS assay (AID 1347398; calls by dose curve; note: nearly all actives have a fitted effect of over 50% in size). Particulars: Potency: AChE activity. The method, boiled down: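 Homogeneous quantitative HTS format. SH-SY5Y cells seeded at 2,000 per well settle overnight at 37 C. Compound pretreatment runs 30 min (37 C, 5% CO2); substrate/probe mix then reacts 40 min at RT before reading 490/520 nm.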

The target is the same in assay [9]. In words: Acetylcholinesterase (AChE) small molecule antagonists: enzyme-based qHTS assay with human liver microsomes (AID 1347399; calls by dose curve; note: nearly all actives have a fitted effect of over 60% in size). Particulars: Potency: qHTS inhibition. The method, boiled down: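 Recombinant human AChE (50 mU/mL in the enzyme mix) and human liver microsomes (0.25 mg/mL final) were preincubated with compound and NADPH (0.25 mg/mL final) for 30 min at 37 C. Acetylthiocholine/DTNB was then added; thiocholine was read colorimetrically after 10 min at room temperature.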

For assay [10], the target named is Cytochrome P450 2C9 (Homo sapiens) (UniProt P11712). In words: Cytochrome P450 Family 2 Subfamily C Member 9 (CYP2C9) small molecule antagonists: luciferase reporter qHTS assay (AID 1671198). For activity change, negative = inhibition: series mostly up to about 120 µM. Note: nearly all actives have a fitted effect of over 50% in size. Note: potency is the fitted concentration of half-maximal effect. The method, boiled down:
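Enzyme-substrate mix preincubated with compound 10 min at room temperature; reaction started with NADPH regeneration solution, 1 h 37C. Luminescent luciferin product read after 20 min detection reagent.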
For orientation: In a reporter assay the amount or activity of a reporter protein is the signal.

Assay [11] concerns the target Voltage-gated inwardly rectifying potassium channel KCNH2 (Homo sapiens) (UniProt Q12809). In words: Human Ether-a-go-go-Related Gene (hERG) channel small molecule antagonists: fluorescence cell-based qHTS assay (AID 1671200).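 For activity change, negative = inhibition: hERG-expressing U2OS cells given a thallium stimulus after FluxOR II dye loading; series mostly up to about 77 µM.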 Note: nearly all actives have a fitted effect of over 50% in size. Note: potency is the fitted concentration of half-maximal effect. A digest of the protocol:
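Fluorescence at 540 nm emission (480 nm excitation) was recorded kinetically for 2 min at 1-second intervals once the thallium-containing stimulus reached cells previously loaded with FluxOR II dye.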

Assay [12] has as its target Cytochrome P450 3A4 (Homo sapiens) (UniProt P08684). Kind of assay: Cytochrome P450 Family 3 Subfamily A Member 4 (CYP3A4) small molecule antagonists: luciferase reporter qHTS assay (AID 1671201). The method, boiled down:
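qHTS, 1536-well. CYP3A4 + proluciferin substrate, cpd 10 min RT → NADPH regen 1 h RT → detection reagent 20 min → luminescence (RLU). Ketoconazole positive control.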

Assay [13] concerns the target Cytochrome P450 1A2 (Homo sapiens) (UniProt P05177). Kind of assay: Cytochrome P450 Family 1 Subfamily A Member 2 (CYP1A2) small molecule antagonists: luciferase reporter qHTS assay (AID 1671199). For activity change, negative = inhibition: series mostly up to about 120 µM. Note: nearly all actives have a fitted effect of over 50% in size. Note: potency is the fitted concentration of half-maximal effect. The method, boiled down:
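Steps: enzyme-substrate mix dispensed; test compounds and furafylline control pinned in; 10 min room temperature; NADPH regeneration solution added, 1 h; reaction stopped with luciferin detection reagent; luminescence read after 20 min.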

Assay [14] is described as follows: Caspase-3/7 induction in HepG2 cells by small molecules, qHTS cell viability counter screen (AID 1346981). Note: nearly all actives have a fitted effect of over 30% in size. Note: potency is the fitted concentration of half-maximal effect. The method, boiled down: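 In this quantitative HTS counter screen, compounds delivered in DMSO were left on unmodified HepG2 cells for 16 hr at 37 C. Viability was then determined fluorometrically with CellTiter-Fluor, in parallel with caspase-3/7 induction in the same wells.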

Assay [15] has as its target Cytochrome P450 2D6 (Homo sapiens) (UniProt P10635). Kind of assay: Cytochrome P450 Family 2 Subfamily D Member 6 (CYP2D6) small molecule antagonists: luciferase reporter qHTS assay (AID 1671196). For activity change, negative = inhibition: series mostly up to about 120 µM. Note: nearly all actives have a fitted effect of over 50% in size. Note: potency is the fitted concentration of half-maximal effect. The method, boiled down:
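Test chemicals meet CYP2D6 plus proluciferin substrate (10 min, RT); NADPH regenerating solution then drives turnover for 1 h. Detection reagent halts the reaction; luminescence measured after 20 min.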

For assay [16], the target named is Cytochrome P450 2C19 (Homo sapiens) (UniProt P33261). Kind of assay: Cytochrome P450 Family 2 Subfamily C Member 19 (CYP2C19) small molecule antagonists: luciferase reporter qHTS assay (AID 1671197). For activity change, negative = inhibition: series mostly up to about 120 µM. Note: nearly all actives have a fitted effect of over 65% in size. Note: potency is the fitted concentration of half-maximal effect. The method, boiled down: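 Relative luminescence units recorded 20 min after the detection reagent stopped a 1 h, 37C CYP2C19 reaction on proluciferin substrate, which was started by NADPH regeneration following 10 min room-temperature compound preincubation; ketoconazole positive control.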
Cytochrome P450 2C19 (Homo sapiens), sequence (P33261 whole entry, looked up): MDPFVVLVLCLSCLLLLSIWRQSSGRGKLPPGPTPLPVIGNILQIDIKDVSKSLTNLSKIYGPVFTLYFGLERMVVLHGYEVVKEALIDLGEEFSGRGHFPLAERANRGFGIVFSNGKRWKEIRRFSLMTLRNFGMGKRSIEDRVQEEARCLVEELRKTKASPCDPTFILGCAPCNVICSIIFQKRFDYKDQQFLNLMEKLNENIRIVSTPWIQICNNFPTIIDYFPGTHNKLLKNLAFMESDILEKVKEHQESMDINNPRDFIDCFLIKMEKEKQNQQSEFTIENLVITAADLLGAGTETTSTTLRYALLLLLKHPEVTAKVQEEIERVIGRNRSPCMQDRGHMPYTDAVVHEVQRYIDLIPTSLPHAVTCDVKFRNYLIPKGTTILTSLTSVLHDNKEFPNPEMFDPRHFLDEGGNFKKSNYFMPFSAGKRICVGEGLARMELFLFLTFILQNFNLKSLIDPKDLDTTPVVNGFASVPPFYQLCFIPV

Unmarked numbers belong to inactive results. Records with an inconclusive call do not appear. Activity calls are given as the source filed them. Unless noted, calls come from the whole dose curve; as a rule, active = well fitted curve in the direction sought with a large enough effect in the repeat runs; inconclusive = weak or mixed curves; inactive = no such curve, though single readings can be large; an effect the other way counts as inactive or inconclusive.
% is set by controls: 0 for no effect and ±100 for the full control effect.

Cytochrome P450 2C9 (Homo sapiens), sequence (P11712 whole entry, looked up): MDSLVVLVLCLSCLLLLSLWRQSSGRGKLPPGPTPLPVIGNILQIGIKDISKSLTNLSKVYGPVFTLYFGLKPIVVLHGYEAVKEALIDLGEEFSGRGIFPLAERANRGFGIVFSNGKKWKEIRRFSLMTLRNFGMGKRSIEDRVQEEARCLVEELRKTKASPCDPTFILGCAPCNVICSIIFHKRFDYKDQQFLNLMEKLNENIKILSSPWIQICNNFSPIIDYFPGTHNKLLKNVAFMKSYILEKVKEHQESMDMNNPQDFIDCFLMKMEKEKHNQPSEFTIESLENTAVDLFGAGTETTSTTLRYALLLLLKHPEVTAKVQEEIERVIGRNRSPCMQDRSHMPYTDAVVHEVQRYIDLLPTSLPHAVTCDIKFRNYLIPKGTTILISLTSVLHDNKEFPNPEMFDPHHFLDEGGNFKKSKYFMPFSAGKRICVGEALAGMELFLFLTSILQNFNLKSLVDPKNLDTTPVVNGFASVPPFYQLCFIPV
Acetylcholinesterase (Homo sapiens), sequence (P22303 whole entry, looked up): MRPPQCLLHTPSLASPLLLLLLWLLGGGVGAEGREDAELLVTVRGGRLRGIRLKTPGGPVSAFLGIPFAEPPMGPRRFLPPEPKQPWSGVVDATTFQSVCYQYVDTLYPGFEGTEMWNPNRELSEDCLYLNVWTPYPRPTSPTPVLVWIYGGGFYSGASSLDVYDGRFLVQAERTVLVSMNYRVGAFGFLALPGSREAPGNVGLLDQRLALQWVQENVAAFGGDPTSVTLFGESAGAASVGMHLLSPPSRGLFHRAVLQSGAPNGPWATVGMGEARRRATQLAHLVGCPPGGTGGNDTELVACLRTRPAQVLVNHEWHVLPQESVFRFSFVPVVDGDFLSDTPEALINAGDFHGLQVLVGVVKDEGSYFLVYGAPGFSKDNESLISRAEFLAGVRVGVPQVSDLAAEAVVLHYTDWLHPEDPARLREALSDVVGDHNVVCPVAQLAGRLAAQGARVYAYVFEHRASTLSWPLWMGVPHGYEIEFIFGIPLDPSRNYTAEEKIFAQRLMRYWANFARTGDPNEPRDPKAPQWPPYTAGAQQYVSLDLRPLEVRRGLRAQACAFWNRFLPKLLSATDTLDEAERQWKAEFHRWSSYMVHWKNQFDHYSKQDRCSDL
Cytochrome P450 2D6 (Homo sapiens), sequence (P10635 whole entry, looked up): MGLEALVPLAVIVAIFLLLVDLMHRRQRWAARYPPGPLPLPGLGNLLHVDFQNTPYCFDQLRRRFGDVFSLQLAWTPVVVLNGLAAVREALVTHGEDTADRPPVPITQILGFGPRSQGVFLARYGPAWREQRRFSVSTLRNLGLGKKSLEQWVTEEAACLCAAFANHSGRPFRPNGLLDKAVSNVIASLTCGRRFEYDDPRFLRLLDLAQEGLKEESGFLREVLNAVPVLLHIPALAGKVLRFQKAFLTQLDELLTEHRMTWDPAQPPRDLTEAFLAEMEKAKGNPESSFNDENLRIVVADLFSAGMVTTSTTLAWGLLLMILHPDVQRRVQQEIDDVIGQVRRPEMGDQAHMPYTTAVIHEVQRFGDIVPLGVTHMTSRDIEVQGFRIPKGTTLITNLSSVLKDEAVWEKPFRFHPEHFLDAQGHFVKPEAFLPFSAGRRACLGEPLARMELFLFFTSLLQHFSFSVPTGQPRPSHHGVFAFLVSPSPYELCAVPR
Nuclear receptor subfamily 1 group I member 2 (Homo sapiens), sequence (O75469 whole entry, looked up): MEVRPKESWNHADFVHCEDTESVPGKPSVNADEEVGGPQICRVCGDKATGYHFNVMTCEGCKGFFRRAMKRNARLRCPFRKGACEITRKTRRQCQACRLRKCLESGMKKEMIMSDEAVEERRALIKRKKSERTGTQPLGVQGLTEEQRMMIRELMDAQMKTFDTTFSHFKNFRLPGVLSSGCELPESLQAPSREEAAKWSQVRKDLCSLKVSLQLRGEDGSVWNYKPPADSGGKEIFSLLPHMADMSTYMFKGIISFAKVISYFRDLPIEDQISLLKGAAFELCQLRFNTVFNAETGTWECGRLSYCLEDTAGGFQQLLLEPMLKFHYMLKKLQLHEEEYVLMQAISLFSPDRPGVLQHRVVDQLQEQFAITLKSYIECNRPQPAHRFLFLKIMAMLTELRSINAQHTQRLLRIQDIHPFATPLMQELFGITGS
Voltage-gated inwardly rectifying potassium channel KCNH2 (Homo sapiens), sequence (Q12809 whole entry, looked up): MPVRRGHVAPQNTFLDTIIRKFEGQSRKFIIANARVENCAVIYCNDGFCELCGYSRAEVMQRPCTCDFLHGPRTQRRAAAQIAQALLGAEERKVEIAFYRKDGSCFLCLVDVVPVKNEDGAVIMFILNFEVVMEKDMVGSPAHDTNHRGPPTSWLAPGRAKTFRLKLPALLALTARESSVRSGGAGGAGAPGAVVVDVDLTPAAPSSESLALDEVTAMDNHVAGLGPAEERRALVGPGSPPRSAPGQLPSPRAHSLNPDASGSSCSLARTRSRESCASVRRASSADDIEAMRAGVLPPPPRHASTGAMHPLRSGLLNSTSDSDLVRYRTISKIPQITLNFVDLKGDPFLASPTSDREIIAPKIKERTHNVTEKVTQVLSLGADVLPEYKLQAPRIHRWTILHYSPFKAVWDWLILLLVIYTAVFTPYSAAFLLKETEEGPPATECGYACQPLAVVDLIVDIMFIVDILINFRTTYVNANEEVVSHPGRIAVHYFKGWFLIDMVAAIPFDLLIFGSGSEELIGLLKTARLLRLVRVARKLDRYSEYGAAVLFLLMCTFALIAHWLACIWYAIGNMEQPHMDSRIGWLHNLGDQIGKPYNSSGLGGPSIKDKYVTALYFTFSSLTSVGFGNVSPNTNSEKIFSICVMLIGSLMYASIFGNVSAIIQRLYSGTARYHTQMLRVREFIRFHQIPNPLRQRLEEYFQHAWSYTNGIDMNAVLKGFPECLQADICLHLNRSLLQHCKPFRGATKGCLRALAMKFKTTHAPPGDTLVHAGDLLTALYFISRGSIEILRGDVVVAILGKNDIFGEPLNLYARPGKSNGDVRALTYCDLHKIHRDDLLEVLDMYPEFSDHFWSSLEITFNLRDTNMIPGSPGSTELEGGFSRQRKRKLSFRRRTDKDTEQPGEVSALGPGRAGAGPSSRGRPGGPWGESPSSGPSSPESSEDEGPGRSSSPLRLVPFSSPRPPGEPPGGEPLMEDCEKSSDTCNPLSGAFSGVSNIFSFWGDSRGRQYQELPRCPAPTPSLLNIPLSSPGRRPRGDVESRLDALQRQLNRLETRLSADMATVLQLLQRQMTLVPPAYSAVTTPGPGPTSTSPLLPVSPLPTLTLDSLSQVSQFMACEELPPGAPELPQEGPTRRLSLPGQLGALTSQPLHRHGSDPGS
Cytochrome P450 1A2 (Homo sapiens), sequence (P05177 whole entry, looked up): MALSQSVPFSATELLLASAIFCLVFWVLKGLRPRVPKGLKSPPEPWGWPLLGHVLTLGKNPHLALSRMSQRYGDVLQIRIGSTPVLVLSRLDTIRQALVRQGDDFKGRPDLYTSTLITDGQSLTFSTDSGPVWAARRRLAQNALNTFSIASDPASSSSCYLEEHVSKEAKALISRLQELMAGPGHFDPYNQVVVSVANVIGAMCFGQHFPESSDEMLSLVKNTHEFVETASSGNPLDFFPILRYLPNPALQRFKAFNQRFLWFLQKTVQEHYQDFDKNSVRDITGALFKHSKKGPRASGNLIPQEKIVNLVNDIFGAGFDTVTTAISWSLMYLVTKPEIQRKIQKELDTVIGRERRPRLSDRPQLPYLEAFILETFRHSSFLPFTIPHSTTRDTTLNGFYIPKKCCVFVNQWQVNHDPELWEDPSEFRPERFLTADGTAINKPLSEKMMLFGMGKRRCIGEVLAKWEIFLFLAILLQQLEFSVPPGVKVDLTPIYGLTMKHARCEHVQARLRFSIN
Cytochrome P450 3A4 (Homo sapiens), sequence (P08684 whole entry, looked up): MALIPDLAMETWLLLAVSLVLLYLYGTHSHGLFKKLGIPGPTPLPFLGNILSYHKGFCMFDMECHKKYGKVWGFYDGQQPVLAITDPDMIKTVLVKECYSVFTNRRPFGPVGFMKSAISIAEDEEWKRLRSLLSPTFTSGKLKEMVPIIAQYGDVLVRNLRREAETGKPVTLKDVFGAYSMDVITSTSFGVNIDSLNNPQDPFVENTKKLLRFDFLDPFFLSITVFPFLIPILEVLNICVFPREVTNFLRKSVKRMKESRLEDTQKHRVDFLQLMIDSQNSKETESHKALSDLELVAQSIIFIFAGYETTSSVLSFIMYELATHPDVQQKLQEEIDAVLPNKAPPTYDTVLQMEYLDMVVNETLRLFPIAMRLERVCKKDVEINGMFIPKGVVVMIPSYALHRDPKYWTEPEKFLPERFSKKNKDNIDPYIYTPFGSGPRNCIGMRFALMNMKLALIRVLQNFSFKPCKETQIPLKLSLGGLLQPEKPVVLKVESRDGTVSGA

Regarding `CC1CN1` (stereo not drawn), the Potency result in assay [1], in [2], in assay [3], in assay [4], in assay [5] and in assay [6] was “inactive” each time. Further, the Potency entry in assay [7], in assay [8], in assay [9], in assay [10], in assay [11] and in assay [12] was “inactive” in each case.

Take `Oc1ccc(Cl)c(Cl)c1`: the Potency entry in [1], in assay [2], in assay [4], in assay [7], in assay [8] and in [9] was “inactive” each time. Also, the Potency entry in assay [10] and in assay [11] was “inactive” throughout. In addition, the figures for the Potency in assay [3], in assay [5] and in assay [13] were 67.5 µM (active), 60.2 µM (active) and 39.3 µM (active), respectively.

Consider `O=c1c2ccccc2c(=O)c2c1cc(Cl)c1[nH]c3c([nH]c12)c(Cl)cc1c(=O)c2ccccc2c(=O)c13`, for which the Potency entry in assay [1], in [2], in [3], in assay [14], in assay [5] and in assay [7] was “inactive” in each case. Further, the Potency entry in assay [8], in assay [9], in [15], in assay [16], in [11] and in assay [12] was “inactive” throughout.

Turning to `CCC(OC(C)=O)C(CC(C)NC)(c1ccccc1)c1ccccc1` (stereo not drawn), the Potency is 27.5 µM (active) in [1]; 69.2 µM (active) in assay [2]; 69.2 µM (active) in assay [3]; 14.3 µM (active) in assay [15]; 32 µM (active) in assay [16]; 8.78 µM (active) in assay [11]. In addition, the Potency entry in assay [6], in assay [7], in assay [8], in [9], in assay [10] and in [13] was “inactive” throughout.

As to `CC(C)Br`, the Potency entry in assay [1], in assay [2], in assay [3], in [14], in assay [5] and in assay [7] was “inactive” throughout. In addition, the Potency result in assay [8], in assay [9] and in assay [15] was “inactive” throughout. Further, the Potency in assay [16] is 35.7 µM (active); in [10], 40 µM (active).

For `Cc1nn(-c2cc(NS(C)(=O)=O)c(Cl)cc2Cl)c(=O)n1C(F)F`, the Potency result in [1], in assay [2], in assay [3], in assay [14], in [5] and in assay [6] was “inactive” throughout. Further, the Potency entry in assay [7], in [8], in assay [9], in assay [15], in assay [16] and in assay [12] was “inactive” throughout. In [10], the Potency is 39.9 µM (active).

Take `CCC[CH2][Sn]([CH2]CCC)([CH2]CCC)[O][Sn]([CH2]CCC)([CH2]CCC)[CH2]CCC`: the Potency in [1] is 0.533 µM (active); in [2], 2.38 µM (active); in assay [3], 0.336 µM (active); in assay [14], 1.34 µM (active); in assay [5] it was 0.238 µM (active); in [15], 0.155 µM (active). In addition, the Potency in [16] was 0.981 µM (active); in assay [11], 1.7 µM (active). In addition, the activity, negative = inhibition in assay [6] is -0.727% [at 10.5 µM]. Moreover, the activity change, negative = inhibition is -1.88% [at 10.5 µM] in assay [7]; 2.81% [at 10.5 µM] in assay [8]; 0.495% [at 10.5 µM] in assay [9]; -6.75% [at 10.5 µM] in [13]; -17.7% [at 10.5 µM] in assay [12].

In the case of `CCC(C)Br` (stereo not drawn), the Potency result in assay [1], in assay [2], in [3], in assay [4], in [5] and in [6] was “inactive” in each case. In addition, the Potency result in assay [7], in [8], in assay [9], in assay [16], in [10] and in assay [13] was “inactive” throughout. Also, the Potency result in [12] is “inactive”.

For the origin of these results see PubChem BioAssay (Tox21).
